Data reported in the supplement of paper PMC11417369.
In all, about 25,000 sequences were measured (“ln(normalized median fluorescence intensity)”: median about 9.7, highest 2% from about 11 on). This is one part of a sample in which the highest values are shown more often than they occur.

Tested on: PfAP2-HC AP2 domain (GST-tagged)
Assay: gcPBM binding intensity (ln(normalized median fluorescence intensity)); higher = stronger DNA binding
Procedure, shortened: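 The highest Masliner-normalised natural-log median intensity across replicate spots of either probe orientation is reported as binding intensity. GST-tagged P. falciparum DNA-binding domains expressed in E. coli were applied for 1 h to an Agilent 4 × 180k array of primer-extended double-stranded 36-bp intergenic genomic probes plus negative controls, and bound protein was detected with Alexa488 anti-GST antibody and scanned at 488 nm.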

Sequence | gcPBM binding intensity (ln)
CACAGACACGGACACACACACACACCCATATATATA [CACACA_site4354] | 11.3
TTTTTTTTGTTCTATACAATTATAAAAATAAAATAT [XGTACX_negctrl_site53] | 9.06
GTATCTCATTATTCGTGTACTAAACACATAAAAATA [XGTACX_site2262] | 9.58
ACATACGAAAATTGGAAGGATAGATAAAAAGAAAAT [CACACA_negctrl_site51] | 9.66
AGAAGCATACATCAAGCACACACACCCACACCCACA [CACACA_site8014] | 11.4
CAATCATGGTTTTACACACACATGCATGTGAAAATT [CACACA_site4870] | 9.8
TAGATACAGAAACACACACACACATACATATATACA [CACACA_site3437] | 10.6
GACACAAAAAAATAATAATAATAATAATAATAAATA [XGTACX_negctrl_site145] | 9.75
CGTATTTATATAATTACACACCATATTTTAATTATT [CACACA_site5960] | 9.76
AAAAAAAATATAAGTGGTACTCACATAAAGACATAT [XGTACX_site3709] | 9.93
AACATAATTAAAAATTGTACAGAATTTCAATCGAAA [XGTACX_site7542] | 9.62
ATTATATATATTTATGCACACAAAATATATTATATA [CACACA_site9244] | 9.64
ATATACATTAAATGAACACACATAAATAAATTACAT [CACACA_site2852] | 9.89
CATTATAAGAAACACACACACATATATATATATATA [CACACA_site1051] | 10.1
TTTCTTTTTTCTGTTATTATTATAAAACGATATTTA [TGCATGCA_negctrl_site167] | 9.58
ATAAACATATCAATATGTACATATTTTTGTTTGTAT [XGTACX_site7018] | 9.77
ATTATTATACACAAATGTACATGTGAATTTTTTTTC [XGTACX_site6982] | 9.63
TGTATATTTGATTCATGTACATATTTTATTTTAACT [XGTACX_site5169] | 9.72
AGTCAATTTTGTGTGTCAACATTTATATAAAGAATG [TGCATGCA_negctrl_site400] | 9.71
TATATATATGGACACACACACATATAAATAAATAAA [CACACA_site4406] | 10.7
TTCCCATGTAATATTAAACACACACCCATATAACAC [CACACA_site7905] | 10.5
CAATGTTGTACATACACACACACAAAAAAAAAATAA [CACACA_site2407] | 11.4
AAGTTTTATATTTATTAAATTTTTTTTTTTCCTTTT [XGTACX_negctrl_site184] | 9.2

Sequence | gcPBM binding intensity (ln)
ATTACATACACGCGCACACACAAAAAAAAAAAAAAA [CACACA_site1334] | 9.98
CATACACAAGAAAATTCACACACACCCATATATATA [CACACA_site9288] | 11.3
TCTTACAAAAAACAAACAGAGAAAAATATAAGGAAA [XGTACX_negctrl_site520] | 9.61
TTTTTTTTTTTGATTTGTACACAAAAAAAATATATG [XGTACX_site4547] | 9.42
TCAAAGCACCCATACACACACATATATATATATATA [CACACA_site4317] | 10.5
ATTTTTTTGTTATTGTTGAAAAGATGGTTCTTTTTT [CACACA_negctrl_site1346] | 9.52
ACGTACTGCCCTAAAGTGCATATATAATATAAACGA [GTGCAC_site9911] | 9.52
ATGGATTATACGTGCACACATATATACAAATAAATA [CACACA_site640] | 9.81
TCATCCACATATTGTAGTACAAGATAATTGTTTATT [XGTACX_site1634] | 9.63
TTTTATTATTTTTGTTGTACAGTATACTGTATGATT [XGTACX_site5359] | 9.69
TATATATATATATAAACACACATAAATATAAATATA [CACACA_site1121] | 9.88
TCTATTTTTTATATGGTGCATTGTTCTTATTAATAT [GTGCAC_site9392] | 9.77
TGTTGCAAAACAAAAAAAAAAAAAAAAAATAATAAT [CACACA_negctrl_site1642] | 9.52
TCATAAAGAACAAAGTGTACCTATATATTACATACA [XGTACX_site7595] | 9.59
TGAATATTTACTTTAGCACACAATTTGTATTTGATT [CACACA_site960] | 9.86
CACCCACCCACATACACACACATACACATATATATA [CACACA_site1722] | 10.3
ATATATAATATTTATTGTACTATTTTATTTTTATAA [XGTACX_site705] | 9.62
AATATATGGTTTCATGATATAAAATTCAATTTAATG [GTGCAC_negctrl_site610] | 9.51
TTATAAAATGGGCAAACACACACAAAAAAAAGATAT [CACACA_site8476] | 10.9
AAAAAAAACACGCGCACACACACACCCACCCACCGA [CACACA_site2206] | 11.5
CATTTGCACACGCACACACACATAAAAAGAAAAATA [CACACA_site6297] | 11.1
TCATAGTAGAAACACACACACACACCCATATATATA [CACACA_site1737] | 11.3
AACTTGTATATATACACACACACACTATCTTTTTTT [CACACA_site8601] | 10.9

Sequence | gcPBM binding intensity (ln)
ACTTGACACCAACACACACACATATATAAAAAAAAA [CACACA_site756] | 11
AAAAAATTAATAAAAACACACAAAAAAAATAAACAA [CACACA_site1907] | 9.95
CGCGCACCCAGACACACACACACACCCATATATATA [CACACA_site2203] | 10.6
GTAAAATTAAAAATAACACACAAAAAAAAAAAAAAA [CACACA_site800] | 9.85
TTTTAATTAAAACACACACACACATATATATATATA [CACACA_site2291] | 10.6
TATAAATACATCCTATACTTCTCTTTTACAGTTTTA [CACACA_negctrl_site1283] | 9.62
CACAGACACGGACACACACACACACCGATATATATA [CACACA_site4353] | 11.2
TGGTAATACCCATACACACACACATACACATATATA [CACACA_site8877] | 10.3
ATATATATTTATAATCGTACGTACCTAACAATACAA [XGTACX_site4510] | 9.62
AAAAAAACAACATGCACACGCACACCCAAAAAAAGC [CACACA_site72] | 10.7
AAAAAAAATACATACACACACACACCCACATATATA [CACACA_site3561] | 10.6
ATATTTGTATAAATTGCACACTTTATTTTTTTTAAG [CACACA_site1558] | 9.61
AGCATTTTAAAAGAAAAAAAAAAAAAAAAAAAAATA [GTGCAC_negctrl_site723] | 9.17
AATACACCCAGACACACACACAAAAAAAAAAAAAAA [CACACA_site513] | 10.1
TACTTACATATAATAACACACAAGAAAAAAATAAAA [CACACA_site1033] | 9.83
AACAAAAAAACAAACACACACACACCCATATATATA [CACACA_site3652] | 10.6
ATAATAAGCAGACACACACACACAAAAAAAAAAAAA [CACACA_site6477] | 11
TATGGTATATACAACACACACACATATGTATATATA [CACACA_site927] | 10.9
ATATATAGGTTCCCTTTTCTTTTTTTTTTTTTTTTT [CACACA_negctrl_site1159] | 9.39
TATACACATAGACACACACACATACACGCACATACA [CACACA_site6908] | 10.7
AAAAAACAAAAACACACGCACACAAAAAAAAAAAAA [CACACA_site802] | 10.2
AAAAAATAGTGGTATGCATGTCCCTTGTATTTTCTT [TGCATGCA_site587] | 9.63
AAAAAATATGCATATACACACATATGTATAAATAAC [CACACA_site7090] | 10.1

Sequence | gcPBM binding intensity (ln)
AAAAAAGTTGTATTTGCACACATAAAAAAAAGATAT [CACACA_site3839] | 9.93
AAGAAATATTTATACACACACACAAACATATATATA [CACACA_site1912] | 10.5
ATTAGGATATATTAAAGTACTAATATAATACATTTT [XGTACX_site7386] | 9.55
CCCACTAAAAAACACACACACACACCCATATATATA [CACACA_site6140] | 11
CGCACTAAAAAACACACACACACACCCATATATATA [CACACA_site4152] | 11
TTAAAAAAAAAACACACACACATACACATATATATA [CACACA_site3299] | 11.1
CAAAATAAAAATAACACACACATTTATTTATATACA [CACACA_site6679] | 10.1
AAGTTAGTATTCTGCTGTACTTCTATATATAAGTGT [XGTACX_site7678] | 9.61
TCATTTCACAGACACACACACACAAGATATTTCCTT [CACACA_site7774] | 11.1
AATGTACACGCACCCACACACAAACAAATATAAATA [CACACA_site7319] | 11.6
GTTATATTCCTACAGAGTACATAAAAATGCACATCA [XGTACX_site1948] | 9.54
TTTTATCACATTATTGCACACACATAAAGAAAAAAA [CACACA_site8922] | 9.98
CTTATCAAAAAAAAAGCATGCCACAGGCAAAAGGTA [TGCATGCA_site574] | 9.71
TTTCACATATATATGGTGCATATTTTATGTGTAAAT [GTGCAC_site9937] | 9.7
AAATTCCACCAACACACACACATATAAATAAATAAA [CACACA_site1233] | 11
TTTTTCATAAATATATGTACATATATTTTATATAAC [XGTACX_site3402] | 9.66
CAAAGACACAAACACACACACACATACATACATACA [CACACA_site453] | 11.3
TAAATCCGCAGGCACACACACATATTAATAAAAAAA [CACACA_site3991] | 10.8
CATACATACAAACACACACACACACCGATATATATA [CACACA_site8952] | 10.7
TGAATATTTCTATATACACACATATATATATATATA [CACACA_site3451] | 9.74
AAAATACACGCATACACACACACACCCACCCATATA [CACACA_site639] | 11.5
TTTATTTTGTTTTCTTGTACATAAATAATTACATAT [XGTACX_site4227] | 9.86
AAGCAAACATATTAATGTACACACACCCACACACAA [XGTACX_site5806] | 11.1
